Unmarked numbers belong to inactive results. Calls of active or inactive are those of the source.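 Rule for the calls, unless noted: active = mean inhibition above 46.68%, the untreated control wells mean plus 3 SD; inactive = the rest.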
Assays:
[1] = molecular target: Nuclear receptor coactivator 1 (Homo sapiens) (UniProt Q15788); assay: SRC1 coactivator transcriptional activity inhibitors, confirmation, cell-based, luminescence, quadruplicate (AID 588820); settings: HEK293 GAL4-SRC1 luciferase reporter, at 3.6 µM, active compounds read high;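 note: 0% = DMSO wells and 100% = gossypol 36 µM treated wells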
Chain of Nuclear receptor coactivator 1 (Homo sapiens) (Q15788 whole entry, looked up, the tested form may be a part): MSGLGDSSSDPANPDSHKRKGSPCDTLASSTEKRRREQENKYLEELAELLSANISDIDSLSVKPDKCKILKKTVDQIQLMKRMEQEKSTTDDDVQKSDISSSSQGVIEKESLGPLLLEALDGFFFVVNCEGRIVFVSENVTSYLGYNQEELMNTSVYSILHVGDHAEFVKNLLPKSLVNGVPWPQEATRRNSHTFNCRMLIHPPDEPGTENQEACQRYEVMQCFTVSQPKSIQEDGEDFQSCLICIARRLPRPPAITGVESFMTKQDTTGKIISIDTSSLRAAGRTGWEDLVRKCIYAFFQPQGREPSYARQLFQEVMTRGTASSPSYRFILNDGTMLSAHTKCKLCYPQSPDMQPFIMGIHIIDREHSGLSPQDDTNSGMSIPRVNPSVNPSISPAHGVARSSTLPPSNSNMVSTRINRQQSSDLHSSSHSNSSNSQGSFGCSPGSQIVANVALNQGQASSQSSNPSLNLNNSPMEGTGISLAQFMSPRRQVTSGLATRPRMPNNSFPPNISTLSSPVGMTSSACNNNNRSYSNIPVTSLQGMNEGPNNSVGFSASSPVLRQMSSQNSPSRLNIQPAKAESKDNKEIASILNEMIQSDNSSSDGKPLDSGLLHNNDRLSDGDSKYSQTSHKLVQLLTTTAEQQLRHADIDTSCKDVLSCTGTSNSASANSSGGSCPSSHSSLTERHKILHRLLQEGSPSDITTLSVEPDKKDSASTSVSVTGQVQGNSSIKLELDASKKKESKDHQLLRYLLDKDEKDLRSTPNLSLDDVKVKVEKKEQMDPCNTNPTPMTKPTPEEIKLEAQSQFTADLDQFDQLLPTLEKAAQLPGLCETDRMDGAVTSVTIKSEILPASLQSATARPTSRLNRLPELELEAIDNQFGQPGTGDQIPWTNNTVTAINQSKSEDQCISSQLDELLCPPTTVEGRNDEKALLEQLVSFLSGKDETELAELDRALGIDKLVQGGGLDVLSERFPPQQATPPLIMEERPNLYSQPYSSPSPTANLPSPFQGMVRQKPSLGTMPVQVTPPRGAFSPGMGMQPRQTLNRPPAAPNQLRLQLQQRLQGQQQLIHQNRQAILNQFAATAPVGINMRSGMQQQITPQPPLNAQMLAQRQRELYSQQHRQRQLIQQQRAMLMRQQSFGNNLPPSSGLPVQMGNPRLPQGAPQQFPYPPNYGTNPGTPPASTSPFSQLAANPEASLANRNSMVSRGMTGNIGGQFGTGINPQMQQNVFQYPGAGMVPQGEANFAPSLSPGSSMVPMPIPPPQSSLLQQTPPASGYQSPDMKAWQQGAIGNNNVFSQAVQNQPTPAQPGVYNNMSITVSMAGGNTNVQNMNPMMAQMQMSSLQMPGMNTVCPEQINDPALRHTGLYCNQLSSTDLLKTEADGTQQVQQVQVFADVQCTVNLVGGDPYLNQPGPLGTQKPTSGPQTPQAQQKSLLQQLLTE

[2] = VP16 transactivation inhibitors, counter-screen for SRC1 inhibitor project, cell-based, luminescence, high throughput (AID 588824; in the data active = inhibition above about 25%); settings: cell-based VP16 transactivation luciferase luminescence; at 3.6 µM; active compounds read high

SMILES: CC(CNC(=O)c1cc(COc2ccc3ncccc3c2)on1)c1ccccc1 (stereo unspecified)
- inhibition [1]: -0.59%
- inhibition [2]: 3.38%

SMILES: CC1(C(=O)NS(=O)(=O)Cc2cccc(Cl)c2)CCN1C(=O)Cc1ccc(-c2ccccc2)cc1 (stereo unspecified)
- inhibition [1]: -5.52%
- inhibition [2]: -14.3%

SMILES: COc1cccc(NC(=O)CN(C)CC(=O)Nc2ccc(C)c([N+](=O)[O-])c2)c1
- inhibition [1]: 28%
- inhibition [2]: 27.2% (active)

SMILES: COc1ccc2c(C#N)c3ccccn3c2c1
- inhibition [1]: 37.4%
- inhibition [2]: 7.81%

SMILES: Cc1ccc(Oc2ccccc2NC(=O)CSCC(=O)Nc2cc(C)on2)cc1
- inhibition [1]: 1.59%
- inhibition [2]: 16.1%

SMILES: O=C(Nc1ccc(Cc2ccncc2)cc1)c1ccc(S(=O)(=O)N2CCOCC2)cc1
- inhibition [1]: -12.7%
- inhibition [2]: 9.65%

SMILES: COc1ccccc1NC(=O)Cn1c(C)cc(=O)c2cccc(OC)c21
- inhibition [1]: -24.2%
- inhibition [2]: 4.63%

SMILES: O=c1cc(N2CCN(c3ccccc3Cl)CC2)[nH]c(=O)n1Cc1ccc(F)cc1
- inhibition [1]: -4.06%
- inhibition [2]: 16.8%

SMILES: C/C(=N\NC(=O)Cc1ccc(Cl)cc1)c1ccccn1
- inhibition [1]: -28.3%
- inhibition [2]: 23.3%

SMILES: CC(C)c1ccc2c(c1)C(N1CCN(C)CC1)Cc1cccnc1S2 (stereo unspecified)
- inhibition [1]: 6.3%
- inhibition [2]: -5.2%

SMILES: CCCc1cc(-c2ccc(O)c(OCC)c2)c(C#N)c(N)n1
- inhibition [1]: -3.92%
- inhibition [2]: -2.24%

SMILES: Cc1cccc(N2CC(C(=O)Nc3ccc(S(=O)(=O)Nc4nccs4)cc3)CC2=O)c1C (stereo unspecified)
- inhibition [1]: -14.9%
- inhibition [2]: -6.59%

SMILES: CCN1C(=O)c2cccc3c(S(=O)(=O)Nc4ccc(O)c(C(=O)O)c4)ccc1c23
- inhibition [1]: 5.84%
- inhibition [2]: -15.2%

SMILES: CCC1(c2ccccc2)NC(=O)N(CC(=O)Nc2ccccc2C(=O)NC2CCCC2)C1=O (stereo unspecified)
- inhibition [1]: -5.15%
- inhibition [2]: -0.59%

SMILES: O=C(Cc1cccs1)N(CC1CCCO1)C1(C(=O)NC2CCCC2)CCCCC1 (stereo unspecified)
- inhibition [1]: 3.51%
- inhibition [2]: 17.6%

SMILES: Cc1cc(C(=O)OCC(=O)N2CC(C)OC(C)C2)c(C)n1-c1ccccc1 (stereo unspecified)
- inhibition [1]: -17%
- inhibition [2]: -1.93%

SMILES: CC(=O)N1CCc2c(sc(NC(=O)C3CCCN3S(=O)(=O)c3cccs3)c2C(N)=O)C1 (stereo unspecified)
- inhibition [1]: 4.87%
- inhibition [2]: -1.35%

SMILES: CN1C(=O)[C@H](Cc2ccc([N+](=O)[O-])cc2)NC1=S
- inhibition [1]: 27.2%
- inhibition [2]: 26.4% (active)

SMILES: CCOC(=O)c1cc(C#N)c(SCC(=O)OC)[nH]c1=O
- inhibition [1]: 1.73%
- inhibition [2]: -9.78%

SMILES: CC1CCCCN1c1ncnc2ccccc12 (stereo unspecified)
- inhibition [1]: 18.5%
- inhibition [2]: 17.9%

SMILES: COc1cc(NC(=O)c2cccc3c(-c4cccnc4)coc23)cc(OC)c1OC
- inhibition [1]: -19.1%
- inhibition [2]: 28.3% (active)

SMILES: Cc1nn(CC(=O)N2CCN(c3cccc(C(F)(F)F)c3)CC2)c(=O)c2cccn12
- inhibition [1]: 23.4%
- inhibition [2]: 8.52%

SMILES: Cc1ccc(C(=O)NCCn2cc(SCC(=O)Nc3cc(C)on3)c3ccccc32)cc1
- inhibition [1]: 0.49%
- inhibition [2]: -11.3%

SMILES: O=C1c2cccc(OCc3ccc(F)cc3)c2CCN1Cc1ccc(F)cc1
- inhibition [1]: 21.3%
- inhibition [2]: 33.4% (active)

SMILES: Nc1nc(Cl)nc2ccc(Br)cc12
- inhibition [1]: -6.1%
- inhibition [2]: -0.41%

SMILES: Cc1ccccc1-c1ccc(CN2C(C)C(=O)N(Cc3cn(Cc4ccco4)nn3)CCS2(=O)=O)cc1 (stereo unspecified)
- inhibition [1]: 7.13%
- inhibition [2]: 6.95%

SMILES: CC1(C)CC(=O)c2sc(N)nc2C1
- inhibition [1]: -9.15%
- inhibition [2]: 0.81%

SMILES: COc1ccc(-c2csc(N3CCN(c4cc(C)nc5ccccc45)CC3)n2)cc1OC
- inhibition [1]: -18%
- inhibition [2]: 20.4%

SMILES: COc1ccccc1CNC(=O)C1CCCN(S(=O)(=O)c2cccc3nsnc23)C1 (stereo unspecified)
- inhibition [1]: -23.4%
- inhibition [2]: -0.08%

SMILES: CCc1ccc2oc(=O)cc(CN3CCN(Cc4ccccc4)CC3)c2c1
- inhibition [1]: -7.76%
- inhibition [2]: 2.82%

SMILES: COc1ccc(-c2[nH]ncc2CN2CCC(O)(c3ccc(Cl)cc3)CC2)cc1
- inhibition [1]: 13.2%
- inhibition [2]: 10.8%

SMILES: CCNc1nc(NC(C)(C)C)nc(N2CCCCC2)n1
- inhibition [1]: 8.01%
- inhibition [2]: 12.6%

SMILES: CCN1CCN(c2ccc(S(=O)(=O)N3CCCCC3)cc2NC(=O)c2cccc(Cl)c2)CC1
- inhibition [1]: -2.97%
- inhibition [2]: -2.54%

From PubChem BioAssay
